# Measurements taken from PubChem BioAssay (Tox21).
# Where “and” joins values, the source holds several entries; their conditions need not be identical. Equal entries are not always repeated. Calls of active or inactive are those of the source. Entries that show only a call come without a potency. Unless noted, calls follow the shape of the dose curve; as a rule, active = well fitted curve in the direction sought with a large enough effect in the repeat runs; inconclusive = weak or mixed curves; inactive = no such curve, though single readings can be large; an effect the other way counts as inactive or inconclusive.
# Assays:
# [1] = qHTS assay to identify small molecule antagonists of the thyroid receptor (TR) signaling pathway (AID 743065); also: nearly all actives have a fitted effect of over 55% in size; also: potency is read from the fitted curve at half-maximal effect
# Summary of the method: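 GH3.TRE-Luc rat pituitary cells carrying two TR response elements driving luciferase were plated for 4 h, given compound plus 1 nM T3 (final), and incubated 23.5 h at 37 C. ONE-Glo luminescence measured reporter inhibition; CellTiter-Fluor fluorescence tracked cytotoxicity.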
# [2] = system: thyroid hormone receptor (rat, GH3 cells); assay: qHTS assay to identify small molecule agonists of the thyroid receptor (TR) signaling pathway (AID 743066; calls by dose curve)
# [3] = biological target: Estrogen receptor (Homo sapiens) (UniProt P03372); assay: qHTS assay to identify small molecule antagonists of the estrogen receptor alpha (ER-alpha) signaling pathway (AID 743069; active = well fitted curve in the direction sought with a large enough effect in the signal ratio in the repeat runs, not every such curve was filed as active; inconclusive = weak or mixed curves, or effect the other way; inactive = no such curve, though single readings can be large or run the other way; the % refers to the signal ratio; also: potency is read from the fitted curve at half-maximal effect)
# Summary of the method: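 HEK293 cells stably carrying an ER-alpha-UAS-bla beta-lactamase reporter were pre-cultured overnight in 2% charcoal-stripped FBS medium. Test compounds in DMSO were added together with 17beta-estradiol for 18 hr at 37C. Read-out was fluorescence after 2 hr with LiveBLAzer B/G FRET substrate at room temperature.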
# [4] = qHTS assay to identify small molecule antagonists of the estrogen receptor alpha (ER-alpha) signaling pathway - cell viability counter screen (AID 743074; calls by dose curve; also: nearly all actives have a fitted effect of over 45% in size; also: potency is read from the fitted curve at half-maximal effect)
# [5] = biological target: Estrogen receptor (Homo sapiens) (UniProt P03372); assay: qHTS assay to identify small molecule agonists of the estrogen receptor alpha (ER-alpha) signaling pathway (AID 743075; calls by dose curve; also: potency is read from the fitted curve at half-maximal effect)
# [6] = qHTS assay to identify small molecule antagonists of the estrogen receptor alpha (ER-alpha) signaling pathway using the BG1 cell line (AID 743080; calls by dose curve;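 also: BG1 cells stimulated with 17beta-estradiol alongside compound; nearly all actives have a fitted effect of over 25% in size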; also: potency is read from the fitted curve at half-maximal effect)
# Summary of the method: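 Readout is ONE-Glo luminescence, taken 30 min at room temperature after reagent addition, preceded by a CellTiter-Fluor viability read; BG1-Luc-4E2 cells had received compound and 17beta-estradiol for 21.5 h at 37 C.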
# [7] = biological target: Aromatase (Homo sapiens) (UniProt P11511); assay: qHTS assay to identify aromatase inhibitors (AID 743083); also: nearly all actives have a fitted effect of over 55% in size; also: potency is read from the fitted curve at half-maximal effect
# [8] = qHTS assay to identify aromatase inhibitors - cell viability counter screen (AID 743084);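 also: cells stimulated with testosterone during compound exposure; nearly all actives have a fitted effect of over 55% in size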; also: potency is read from the fitted curve at half-maximal effect
# [9] = biological target: Estrogen receptor (Homo sapiens) (UniProt P03372); assay: qHTS assay to identify small molecule agonists of the estrogen receptor alpha (ER-alpha) signaling pathway using the BG1 cell line (AID 743079); also: nearly all actives have a fitted effect of over 20% in size; also: potency is read from the fitted curve at half-maximal effect
# [10] = qHTS assay to identify small molecule antagonists of the estrogen receptor alpha (ER-alpha) signaling pathway using the BG1 cell line - cell viability counter screen (AID 743081);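 also: compound given together with 17beta-estradiol as the ER stimulus; nearly all actives have a fitted effect of over 45% in size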; also: potency is read from the fitted curve at half-maximal effect
# Aromatase (Homo sapiens), sequence (P11511 whole entry, looked up): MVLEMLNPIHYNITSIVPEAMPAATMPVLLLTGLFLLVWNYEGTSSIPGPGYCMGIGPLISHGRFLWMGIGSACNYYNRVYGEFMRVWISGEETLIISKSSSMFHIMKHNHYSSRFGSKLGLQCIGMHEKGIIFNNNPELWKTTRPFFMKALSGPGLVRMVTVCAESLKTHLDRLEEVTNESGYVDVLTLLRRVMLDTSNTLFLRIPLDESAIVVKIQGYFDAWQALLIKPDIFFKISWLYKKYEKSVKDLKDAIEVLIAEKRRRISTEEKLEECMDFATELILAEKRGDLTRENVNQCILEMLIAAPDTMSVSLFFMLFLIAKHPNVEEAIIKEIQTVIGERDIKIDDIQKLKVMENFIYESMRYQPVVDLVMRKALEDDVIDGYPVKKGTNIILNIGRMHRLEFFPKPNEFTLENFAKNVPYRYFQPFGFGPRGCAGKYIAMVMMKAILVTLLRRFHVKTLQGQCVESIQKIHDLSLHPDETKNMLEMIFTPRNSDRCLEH
# Estrogen receptor (Homo sapiens), sequence (P03372 whole entry, looked up): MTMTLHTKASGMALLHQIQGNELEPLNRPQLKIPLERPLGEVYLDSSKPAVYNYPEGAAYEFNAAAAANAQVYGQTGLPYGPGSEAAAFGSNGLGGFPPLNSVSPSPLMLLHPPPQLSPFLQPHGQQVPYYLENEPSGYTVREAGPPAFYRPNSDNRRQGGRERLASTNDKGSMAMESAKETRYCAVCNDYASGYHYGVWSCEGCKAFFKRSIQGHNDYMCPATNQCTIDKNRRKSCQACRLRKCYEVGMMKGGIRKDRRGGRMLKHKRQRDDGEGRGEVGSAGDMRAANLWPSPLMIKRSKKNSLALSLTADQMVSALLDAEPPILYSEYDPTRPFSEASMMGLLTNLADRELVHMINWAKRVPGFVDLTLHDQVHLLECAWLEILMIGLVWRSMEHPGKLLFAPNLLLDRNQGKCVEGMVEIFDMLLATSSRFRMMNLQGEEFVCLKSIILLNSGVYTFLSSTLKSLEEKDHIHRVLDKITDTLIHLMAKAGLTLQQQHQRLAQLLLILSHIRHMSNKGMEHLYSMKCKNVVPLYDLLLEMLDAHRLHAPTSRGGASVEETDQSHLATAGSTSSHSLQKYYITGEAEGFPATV
Structure (SMILES),Potency [1],outcome [2],Potency [3],Potency [4],Potency [5],Potency [6],Potency [7],Potency [8],Potency [9],Potency [10]
C=CCC1=C(C)C(OC(=O)C2C(C=C(C)C)C2(C)C)CC1=O (stereo not drawn),25.8 µM (active),inactive,58.3 µM [fluorescent] (active),46.3 µM (active),inactive,36.4 µM (active),47.2 µM (active),25.8 µM (active),,
N#CCCC(Br)(C#N)CBr (stereo not drawn),13.7 µM (active),inactive,inactive,inactive,inactive,inactive,24.3 µM (active),27.3 µM (active),inactive,inactive
Clc1ccc(C(c2ccccc2Cl)C(Cl)(Cl)Cl)cc1 (stereo not drawn),27.5 µM (active) and 40.2 µM (active),inactive,inactive,inactive,,inactive,inactive,inactive,,inactive
CCCCCCCCCBr,inactive,inactive,inactive,inactive,inactive,inactive,inactive,inactive,inactive,inactive
C1CCC2CCCCC2C1 (stereo not drawn),inactive,inactive,inactive,inactive,inactive,inactive,inactive,inactive,inactive,inactive
ClC(Cl)=C(c1ccc(Cl)cc1)c1ccc(Cl)cc1,55.8 µM (active) and 30.6 µM (active),inactive,inactive,inactive,inactive,inactive,inactive,inactive,,inactive
O=C(NC(=O)c1c(F)cccc1F)Nc1cc(Cl)c(OC(F)(F)C(F)F)c(Cl)c1,inactive,inactive,inactive,inactive,inactive,,inactive,inactive,,inactive
CN(C)C1CSSSC1,inactive,inactive,inactive,inactive,inactive,inactive,inactive,inactive,inactive,inactive
ClCc1ccc(Cl)cc1Cl,inactive,inactive,inactive,inactive,inactive,inactive,inactive,inactive,inactive,inactive
CS(=O)(=O)c1ccc(C(=O)C2C(=O)CCCC2=O)c([N+](=O)[O-])c1,69.8 µM (active),inactive,inactive,,inactive,inactive,inactive,,inactive,inactive
O=C1c2ccccc2C(=O)C1C(=O)C(c1ccccc1)c1ccc(Cl)cc1 (stereo not drawn),15.4 µM (active),inactive,5.49 µM [inconclusive] (active),43.6 µM (active),inactive,,54.5 µM (active),,inactive,
CNC(C)Cc1ccc2c(c1)OCO2 (stereo not drawn),inactive,inactive,inactive,inactive,inactive,inactive,inactive,inactive,inactive,
CCCN(CCC)CCc1c[nH]c2ccccc12,30.2 µM (active),inactive,inactive,inactive,inactive,inactive,inactive,inactive,inactive,
CC(=O)C(Cl)(Cl)Cl,2.35 µM (active),inactive,1.88 µM [inconclusive] (active),inactive,,,13.2 µM (active),18.7 µM (active),,23.5 µM (active)
Cc1c(Cl)c(=O)oc2cc(OP(=O)(OCCCl)OCCCl)ccc12,inactive,inactive,inactive,inactive,inactive,inactive,inactive,,inactive,
NNC(=O)c1ccccc1,inactive,inactive,inactive,inactive,inactive,inactive,inactive,inactive,19.9 µM (active),inactive
O=[N+]([O-])c1cc([N+](=O)[O-])c2ccccc2c1,inactive,inactive,,,,,,,,
O=C(O)c1cc[c]([Hg][Cl])cc1,6.86 µM (active),inactive,inactive,inactive,49 µM [activator] (active),,61.1 µM (active),61.1 µM (active),,inactive
N#CCCSCCC#N,inactive,inactive,inactive,inactive,inactive,inactive,inactive,inactive,,inactive
O=C(O)COc1nc(Cl)c(Cl)cc1Cl,inactive,inactive,inactive,,inactive,inactive,inactive,,inactive,inactive
